# From PubChem
# Anthrax LF inh2: inhibitors of Bacillus anthracis lethal factor protease | 0.12% of 360,000 active | multiplex microsphere protease cleavage assay, LF | inhibition, % at 10 µM; also: plate controls were buffer without enzyme for full effect and enzyme alone for no effect
# Target sequence (P15917 whole entry, looked up): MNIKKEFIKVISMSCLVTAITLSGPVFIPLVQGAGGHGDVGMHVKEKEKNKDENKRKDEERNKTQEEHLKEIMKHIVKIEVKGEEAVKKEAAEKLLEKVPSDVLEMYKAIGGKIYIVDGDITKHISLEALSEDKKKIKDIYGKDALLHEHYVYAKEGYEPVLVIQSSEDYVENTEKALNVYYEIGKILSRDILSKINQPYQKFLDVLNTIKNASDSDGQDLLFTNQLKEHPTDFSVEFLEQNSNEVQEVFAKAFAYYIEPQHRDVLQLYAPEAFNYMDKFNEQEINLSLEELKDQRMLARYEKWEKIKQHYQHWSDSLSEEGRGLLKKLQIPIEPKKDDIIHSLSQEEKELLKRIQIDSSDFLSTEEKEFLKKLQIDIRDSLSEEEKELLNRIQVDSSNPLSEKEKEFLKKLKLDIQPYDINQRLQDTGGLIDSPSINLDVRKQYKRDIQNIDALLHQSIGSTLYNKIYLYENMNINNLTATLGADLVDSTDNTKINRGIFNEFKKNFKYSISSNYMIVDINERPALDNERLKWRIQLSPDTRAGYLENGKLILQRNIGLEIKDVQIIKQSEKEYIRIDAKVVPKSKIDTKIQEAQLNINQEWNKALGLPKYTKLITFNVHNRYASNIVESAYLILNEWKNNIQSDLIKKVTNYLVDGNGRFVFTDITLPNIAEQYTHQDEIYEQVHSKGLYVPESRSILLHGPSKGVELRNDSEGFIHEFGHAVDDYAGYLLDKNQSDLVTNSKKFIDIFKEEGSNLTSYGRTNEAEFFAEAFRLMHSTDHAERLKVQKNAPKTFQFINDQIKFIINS
# Autofluor counter: flagged as autofluorescent in microsphere protease counterscreen; compound autofluorescence counterscreen, microsphere flow cytometry; hits give high values; fluorescence intensity (test concentration not listed); 3.1% of 360,000 active; AID 624483; in the data active = fluorescence intensity above about 16000; inconclusive = no clear call, values can overlap the other calls
# BoNT F protease: inhibitors of Botulinum neurotoxin F light chain protease | Multiplex microsphere protease cleavage assay, flow cytometry | inhibition, % at 10 µM | 0.22% of 360,000 active; in the data active = inhibition above about 35%, passing the limit was not always enough; inconclusive = no clear call, values can overlap the other calls; also: plate controls were buffer without enzyme for full effect and enzyme alone for no effect
# BoNT-A LC inh2: inhibitors of Botulinum neurotoxin A light chain protease; AID 588499; multiplex microsphere protease substrate cleavage, flow cytometry; inhibition, % at 10 µM; 0.17% of 360,000 active; also: plate controls were buffer without enzyme for full effect and enzyme alone for no effect
# * hit, by the source's call; ? = inconclusive. In the library only some 3.5% were active in any assay of this set; here they are far more common. Rule as the data show it, unless noted: active = inhibition above about 30%; inconclusive = no clear call, values can overlap the other calls; inactive = below that.
SMILES,Anthrax LF inh2,Autofluor counter,BoNT F protease,BoNT-A LC inh2
CCN(CC)S(=O)(=O)c1ccc(C(=O)Nc2ccc(Cc3ccncc3)cc2)cc1,-8,3431,3,-1
NC(=O)CSc1nnc(COc2ccccc2)n1C1CCCCC1,1,19126*,-1,2
N#C/C(=C\c1cccs1)C(=O)N1CCOCC1,-29,4098,?,?
Cc1ccc(NC(=O)c2cc(S(=O)(=O)N3CCCCC3)ccc2N2CCOCC2)cc1,1,3866,-5,1
Cc1cc2cc(C(c3nnnn3C(C)(C)C)N(Cc3ccco3)CC3CCCO3)c(=O)[nH]c2cc1C (centres undefined),-3,9489,-3,-1
CCC(CO)Nc1ccc([N+](=O)[O-])c2cccnc12 (centres undefined),0,22808*,-5,-2
Cc1cccc(NS(=O)(=O)c2ccccc2)n1,-1,8847,0,0
CCCCC1Cc2[nH]c(=S)[nH]c(=O)c2C(c2cccc3ccccc23)O1 (centres undefined),1,5534,1,0
O=C(c1ccc(Br)s1)N1CCN(c2ncccn2)CC1,2,23389*,0,2
CCCCCOC(=O)C1C2C=CC3(CN(c4ccccc4C)C(=O)C13)O2 (centres undefined),0,21724*,2,1
CC(C)C(NC(=O)COc1ccccc1)C(=O)O (centres undefined),-6,19854*,9,6
Cc1nc(SCC(=O)Nc2cccc(C(=O)O)c2)n[nH]1,-2,4971,2,0
COC(=O)c1ccccc1NC(=O)C1CCCN(S(=O)(=O)c2ccc(F)cc2)C1 (centres undefined),1,4741,2,-1
Cn1c(=O)oc2cc(S(=O)(=O)NC3CCCCCCC3)ccc21,-3,16482*,-2,-1
Cc1c(CN(C)C(=O)c2ccc(Br)o2)cnn1C,1,19727*,-1,?
Cc1csc(NC(=O)C2CCCO2)n1 (centres undefined),-1,21132*,4,3
CCc1c(C)c2ccc(OCC(=O)N(C)C)c(C)c2oc1=O,1,21643*,4,1
Cc1cc(NC(=O)C2CC(=O)OC2c2ccccc2)no1 (centres undefined),0,23968*,-5,-1
C[C@H]1CN([C@@H](C)CO)C(=O)c2cc(Br)cnc2O[C@@H]1CN(C)C(=O)Nc1ccc(C(F)(F)F)cc1,-2,3052,-5,0
CCN1CCCSC1=S,-5,3789,0,0
Cc1csc(Sc2ccc([N+](=O)[O-])cc2C(=O)OCC(=O)NC2CCCC(C)C2C)n1 (centres undefined),0,16483*,0,0
CC(=O)NC1(C(F)(F)F)C(=O)Nc2c1c(=O)[nH]c(=O)n2Cc1ccco1 (centres undefined),4,4819,-3,0
CCOc1ccc(OCCNC2CCCC2)cc1,-3,22478*,-6,?
C=Cn1cc(CNC[C@H]2O[C@@H](n3ccc(N)nc3=O)[C@H](O)[C@@H]2O)c(C)n1,-1,3502,-2,0
O=C(CSc1nnc(-c2ccc(S(=O)(=O)N3CCCC3)cc2)o1)NCc1ccco1,1,21711*,3,2
SMILES,Anthrax LF inh2,Autofluor counter,BoNT F protease,BoNT-A LC inh2
CC(C)(C)NC(=O)c1ccnc(C(C)(C)C)c1,-19,17617*,20,18
COc1ccc(NC(=O)c2cc(S(=O)(=O)N3CCOCC3)ccc2C)cc1S(=O)(=O)N1CCCCC1,2,3883,3,0
CCN(C[C@H]1N[C@@](Cc2ccccc2)(C(=O)OC)[C@H]2C(=O)N(C)C(=O)[C@@H]12)C(=O)COc1ccccc1,-4,3799,2,0
O=C(CCc1nc(-c2ccccc2)no1)NCc1cccnc1,-3,23102*,-5,-3
Cn1c(=O)c(Oc2cc(Cl)cc(Cl)c2)nc2ccccc21,-4,11368,-1,0
c1nc(N2CCOCC2)c2c3c(sc2n1)CCCC3,-1,23015*,-2,0
Cn1c(=O)c2c(nc(CN3CCN(c4ccccc4)CC3)n2Cc2c(F)cccc2Cl)n(C)c1=O,-2,22170*,-2,?
CSc1ccccc1C(=O)OCC(=O)NC1CC1,-4,2823,1,0
CN(C)c1ccc(NC(=O)c2sc(SCC(=O)Nc3nccs3)nc2N)cc1,-3,23476*,-5,-1
Cc1ccccc1S(=O)(=O)Cc1ccc(C(=O)NC(C)c2ccc3c(c2)OCCO3)o1 (centres undefined),0,5946,-6,0
CCCCn1c(CN2CCN(c3ccccc3)CC2)nc2c1c(=O)n(C)c(=O)n2C,2,5771,7,0
O=C(Nc1ccc(OCC(=O)N2CCOCC2)cc1)c1ccccc1Cl,4,6435,-6,-2
O=C(c1c(F)cccc1Cl)N(Cc1ccco1)C1CCS(=O)(=O)C1 (centres undefined),0,3785,-8,0
O=C(NC1CCCC1)C1CC(c2ccc(F)cc2)=NO1 (centres undefined),0,23071*,-5,-1
C=CCN1C(=O)C(=Cc2ccc3c(c2)CCC3)SC1=S,0,4090,-1,5
Cc1cc2c(n1-c1ccc(Br)cc1)CC(C)(C)CC2=O,-2,16349*,0,0
CCn1c(N)c(C(=O)N2CCOCC2)sc1=S,-6,2855,-16,-1
CCOC(=O)c1c(N)nn(C(=O)C(C)(C)C)c1-c1ccccc1,-1,22970*,-2,-1
O=C1CCC/C1=C/Nc1ccc2c(c1)OCO2,-8,8737,-9,2
CCCC1C(c2ccc(OC)cc2)C(C#N)(C#N)C2(C#N)CC1(N)NC2=O (centres undefined),-1,20036*,1,1
O=C(Nc1cccc(C(F)(F)F)c1)C1CCCN(S(=O)(=O)c2cnc[nH]2)C1 (centres undefined),-3,22065*,2,2
CCCSc1nnc(CNS(=O)(=O)c2ccc(C)cc2)n1C,0,?,1,0
O=C(/C=C/c1cccs1)Nc1ccncc1,-1,1957,-9,0
O=C(NCc1ccc2c(c1)OCO2)c1ccccc1Cl,-6,6446,-3,-1
COCCn1c(SCC(=O)Nc2nnc(C)s2)nnc1-c1ccncc1,-1,11254,-10,-1
SMILES,Anthrax LF inh2,Autofluor counter,BoNT F protease,BoNT-A LC inh2
CC(=O)c1cc2c(cc1C)CCCC2(C)C,-1,3660,-4,0
CCn1c(COc2ccc(Cl)c(C)c2)nnc1SCC(=O)N1CCCC1,-1,20792*,-2,?
CCCCNC(=O)COC(=O)c1c2c(nc3ccccc13)/C(=C/c1cccs1)CC2,25,6060,19,39*
CCn1c(SCC(=O)NCCc2ccc(Cl)cc2)nnc1-c1cccs1,-3,4913,-24,-2
CC(C)[C@H](NC(=O)CCn1nnc2ccccc2c1=O)C(=O)O,-1,8616,13,3
Cc1cc(C(=O)N(C)Cc2ccc(Br)cc2)no1,-4,3426,-8,-2
COc1ccc(C(=O)C[n+]2cc(Br)cc3ccccc32)cc1[N+](=O)[O-],22,6163,52*,116*
CC(OC(=O)Cc1ccc(Br)cc1)C(=O)NC1CCCC1 (centres undefined),-7,3176,1,-1
CC1CCCN(Cc2c(O)ccc3c(=O)c(-c4nc5ccccc5s4)c(N)oc23)C1 (centres undefined),-4,25322*,-10,?
